Assays:
Experiment in all cases: protein binding microarray; high values mean tight binding
Conditions in all cases: dsDNA, one strand shown
RELARELA (p65 homodimer) = RELARELA (p65 homodimer) (Homo sapiens, UniProt Q04206 1-307)
p50p50 homodimer = p50p50 homodimer (Homo sapiens, UniProt P19838 7-356)
p52p52 homodimer = molecular target: T1, p52p52 homodimer (Homo sapiens, UniProt Q00653 4-332)
T1 sequence: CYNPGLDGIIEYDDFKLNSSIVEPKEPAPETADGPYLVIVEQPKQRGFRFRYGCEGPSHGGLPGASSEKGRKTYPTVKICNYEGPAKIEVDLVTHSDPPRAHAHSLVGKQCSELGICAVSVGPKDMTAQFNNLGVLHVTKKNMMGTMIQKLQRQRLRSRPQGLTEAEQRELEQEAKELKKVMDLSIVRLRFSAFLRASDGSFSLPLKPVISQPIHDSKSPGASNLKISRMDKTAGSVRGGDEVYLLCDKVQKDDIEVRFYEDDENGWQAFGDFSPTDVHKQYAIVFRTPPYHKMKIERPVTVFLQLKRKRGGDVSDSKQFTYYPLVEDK

[1] = molecular target: RELA (p65) subunit of heterodimer;p50 subunit (Homo sapiens;Homo sapiens, UniProt Q04206;P19838 1-307;7-356)
[2] = molecular target: RELA (p65) subunit of heterodimer;p52 subunit (Homo sapiens;Homo sapiens, UniProt Q04206;Q00653 1-307;4-332)
RELB subunit;p50 subunit = RELB subunit;p50 subunit (Homo sapiens;Homo sapiens, UniProt Q01201;P19838 120-401;7-356)
RELB subunit;p52 subunit = molecular target: T2, RELB subunit;p52 subunit (Homo sapiens;Homo sapiens, UniProt Q01201;Q00653 120-401;4-332)
T2 sequence 1: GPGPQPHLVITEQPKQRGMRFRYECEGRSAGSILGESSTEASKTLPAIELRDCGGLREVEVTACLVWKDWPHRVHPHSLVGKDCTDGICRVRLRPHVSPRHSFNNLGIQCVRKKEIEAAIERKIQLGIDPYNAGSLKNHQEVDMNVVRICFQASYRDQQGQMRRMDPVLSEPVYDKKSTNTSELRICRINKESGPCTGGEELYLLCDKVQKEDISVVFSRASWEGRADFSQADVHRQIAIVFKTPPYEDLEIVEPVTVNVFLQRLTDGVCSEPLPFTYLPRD
T2 sequence 2: T1 sequence

[3] = molecular target: C-Rel subunit;p50 subunit (Homo sapiens;Homo sapiens, UniProt Q04864;P19838 1-285;7-356)
[4] = molecular target: T3, C-Rel subunit;p52 subunit (Homo sapiens;Homo sapiens, UniProt Q04864;Q00653 1-285;4-332)
T3 sequence 1: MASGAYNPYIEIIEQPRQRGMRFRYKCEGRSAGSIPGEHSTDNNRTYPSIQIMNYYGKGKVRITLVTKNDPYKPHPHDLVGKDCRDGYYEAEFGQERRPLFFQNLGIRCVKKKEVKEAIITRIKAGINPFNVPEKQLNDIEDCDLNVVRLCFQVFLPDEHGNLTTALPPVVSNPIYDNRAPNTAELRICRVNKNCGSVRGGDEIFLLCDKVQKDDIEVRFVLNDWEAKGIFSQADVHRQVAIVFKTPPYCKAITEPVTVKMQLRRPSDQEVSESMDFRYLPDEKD
T3 sequence 2: T1 sequence

Chain of p50p50 homodimer (P19838 7-356): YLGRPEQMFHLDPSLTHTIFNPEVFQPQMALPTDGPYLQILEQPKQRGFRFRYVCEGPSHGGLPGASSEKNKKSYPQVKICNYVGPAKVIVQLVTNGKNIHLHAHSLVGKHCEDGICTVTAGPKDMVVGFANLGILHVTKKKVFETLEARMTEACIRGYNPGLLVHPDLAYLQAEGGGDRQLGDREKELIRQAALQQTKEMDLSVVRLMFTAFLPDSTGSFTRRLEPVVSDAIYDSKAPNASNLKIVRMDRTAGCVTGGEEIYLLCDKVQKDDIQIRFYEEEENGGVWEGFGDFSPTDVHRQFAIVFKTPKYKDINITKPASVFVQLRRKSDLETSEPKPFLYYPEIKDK
Chain of RELARELA (p65 homodimer) (Q04206 1-307): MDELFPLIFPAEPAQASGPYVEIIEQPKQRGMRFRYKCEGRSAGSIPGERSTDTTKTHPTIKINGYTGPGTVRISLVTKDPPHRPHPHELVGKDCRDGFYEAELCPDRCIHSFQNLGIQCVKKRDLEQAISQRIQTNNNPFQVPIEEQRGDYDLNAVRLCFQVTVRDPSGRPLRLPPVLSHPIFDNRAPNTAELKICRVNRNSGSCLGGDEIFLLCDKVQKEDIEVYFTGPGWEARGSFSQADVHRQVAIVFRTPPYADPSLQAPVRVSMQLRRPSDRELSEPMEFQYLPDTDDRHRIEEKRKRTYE
Chain of RELA (p65) subunit of heterodimer;p50 subunit (Q04206 1-307, chain 1 of 2): as the sequence (Q04206 1-307) above
Chain of RELA (p65) subunit of heterodimer;p50 subunit (P19838 7-356, chain 2 of 2): as the sequence (P19838 7-356) above

Sequence | binding signal (RELARELA (p65 homodimer)) | binding signal (p50p50 homodimer) | binding signal (p52p52 homodimer) | binding signal [1] | binding signal [2] | binding signal (RELB subunit;p50 subunit) | binding signal (RELB subunit;p52 subunit) | binding signal [3] | binding signal [4]
CAAGGGGTCCT | -0.5 z-score | -0.988 z-score | -0.106 z-score | -1.06 z-score | -0.546 z-score | -0.595 z-score | -0.354 z-score | -0.859 z-score | -0.486 z-score
GAGTTGGCCCT | -0.84 z-score | -1.24 z-score | -0.495 z-score | -0.546 z-score | -0.734 z-score | -0.243 z-score | -0.397 z-score | -0.778 z-score | -0.623 z-score
AAGATGGCCCT | -0.837 z-score | -0.78 z-score | -0.556 z-score | -0.621 z-score | -0.715 z-score | -0.275 z-score | -0.142 z-score | -0.828 z-score | -0.686 z-score
AGAAGGCCCCT | -0.756 z-score | 0.412 z-score | 0.0419 z-score | 0.306 z-score | 0.149 z-score | 0.0369 z-score | 0.0992 z-score | -0.139 z-score | 0.0154 z-score
AAAGTTACCCT | -0.188 z-score | 0.663 z-score | 0.376 z-score | 0.371 z-score | 0.376 z-score | 0.557 z-score | 0.191 z-score | 0.279 z-score | 0.216 z-score
AGATTGGTCCT | -0.38 z-score | -1.15 z-score | -0.549 z-score | -1.18 z-score | -0.788 z-score | -0.729 z-score | -0.656 z-score | -1.35 z-score | -0.852 z-score
GGAGATTCCCC | 2.94 z-score | 1.13 z-score | 2.51 z-score | 2.35 z-score | 2.22 z-score | 2.06 z-score | 2.22 z-score | 1.88 z-score | 2.2 z-score
CAGGGGACCCT | -0.887 z-score | 0.487 z-score | 0.583 z-score | 0.0452 z-score | 0.384 z-score | 0.29 z-score | 0.53 z-score | -0.293 z-score | -0.0494 z-score
GAGTATTTCCC | 2.24 z-score | 0.925 z-score | 1.05 z-score | 1.27 z-score | 1.1 z-score | 0.527 z-score | 0.505 z-score | 1.24 z-score | 1.14 z-score
GGGTTACTCCC | 0.497 z-score | 0.249 z-score | 1.29 z-score | 0.568 z-score | 0.789 z-score | 0.354 z-score | 0.378 z-score | 0.398 z-score | 0.657 z-score
AAGAATTTCCT | 1.63 z-score | -0.591 z-score | -0.35 z-score | -0.206 z-score | -0.329 z-score | -0.672 z-score | -0.375 z-score | 0.0204 z-score | -0.227 z-score
CGATTAACCCT | -0.485 z-score | -0.551 z-score | -0.421 z-score | -0.497 z-score | -0.556 z-score | -0.691 z-score | -0.624 z-score | -0.83 z-score | -0.644 z-score
AGATGAACCCC | -0.232 z-score | -0.284 z-score | -0.287 z-score | -0.402 z-score | -0.342 z-score | -0.255 z-score | -0.0728 z-score | -0.464 z-score | -0.256 z-score
AAAGTCGTCCT | -0.192 z-score | -1.25 z-score | -0.599 z-score | -1.25 z-score | -0.839 z-score | -0.89 z-score | -0.666 z-score | -1.18 z-score | -0.704 z-score
CGATGTACCCC | 0.132 z-score | 0 z-score | -0.0732 z-score | -0.125 z-score | 0.16 z-score | 0.299 z-score | 0.491 z-score | 0.113 z-score | 0.101 z-score
CGGAAATTCCC | 4.22 z-score | 1.06 z-score | 2.53 z-score | 2.23 z-score | 2.39 z-score | 1.19 z-score | 2.04 z-score | 2.28 z-score | 2.88 z-score
CAGGATATCCC | 0.644 z-score | -0.266 z-score | -0.111 z-score | -0.14 z-score | -0.0926 z-score | -0.231 z-score | -0.211 z-score | -0.116 z-score | -0.032 z-score
GAGAGACTCCT | -0.455 z-score | -2.14 z-score | -0.793 z-score | -1.01 z-score | -1.21 z-score | -1.19 z-score | -1.24 z-score | -1.58 z-score | -1.02 z-score
CAGGTTTCCCT | 0.821 z-score | 1.16 z-score | 1.21 z-score | 1.39 z-score | 1.33 z-score | 1.28 z-score | 1.76 z-score | 1.26 z-score | 0.893 z-score
GGGTGTTCCCC | 1.97 z-score | 0.783 z-score | 3.21 z-score | 2.14 z-score | 2.7 z-score | 2.21 z-score | 2.06 z-score | 1.68 z-score | 2.56 z-score
GAAAGAATCCT | -0.654 z-score | -1.19 z-score | -0.601 z-score | -1.12 z-score | -0.922 z-score | -0.95 z-score | -0.787 z-score | -1.22 z-score | -0.804 z-score
GAATAGACCCT | -0.683 z-score | -0.579 z-score | -0.346 z-score | -0.545 z-score | -0.606 z-score | -0.679 z-score | -0.749 z-score | -1.19 z-score | -0.574 z-score
CGGGGTCTCCT | -0.0145 z-score | 0.0717 z-score | 0.00961 z-score | -0.308 z-score | -0.191 z-score | -0.332 z-score | -0.207 z-score | -0.336 z-score | 0.0688 z-score
CGGAACGTCCC | 1.16 z-score | 0.116 z-score | 0.505 z-score | 0.933 z-score | 0.956 z-score | 0.184 z-score | 0.327 z-score | 0.44 z-score | 0.748 z-score
GGATACCCCCC | 0.633 z-score | 1.23 z-score | 1.22 z-score | 1.77 z-score | 1.48 z-score | 1.06 z-score | 1.52 z-score | 1.14 z-score | 1.54 z-score
CGGGTAGTCCC | 1.24 z-score | 0.936 z-score | 1.66 z-score | 1.36 z-score | 1.23 z-score | 0.735 z-score | 1.17 z-score | 1.09 z-score | 1.5 z-score
AAATATGTCCT | -0.0065 z-score | -1.09 z-score | -0.534 z-score | -0.78 z-score | -0.678 z-score | -0.828 z-score | -0.738 z-score | -0.967 z-score | -0.696 z-score
CGGAATCCCCT | 2.17 z-score | 1.6 z-score | 2.39 z-score | 2.3 z-score | 2.13 z-score | 2.43 z-score | 2.22 z-score | 1.83 z-score | 2.31 z-score
AAGTTTCCCCT | 1.76 z-score | 1.73 z-score | 2.41 z-score | 2.47 z-score | 2.06 z-score | 2.72 z-score | 2.65 z-score | 2.01 z-score | 1.96 z-score
CGGGGGGTCCC | 0.448 z-score | 0.975 z-score | 2.05 z-score | 1.38 z-score | 1.59 z-score | 1.28 z-score | 1.67 z-score | 1.04 z-score | 1.59 z-score

— PMC3218832
